Screens as filed in PubChem BioAssay.
Only some compounds are listed: those with a hit (about 13% of all), similar ones and a draw of the others.
HADH2 inhib – qHTS Assay for Inhibitors of HADH2 (Hydroxyacyl-Coenzyme A Dehydrogenase, Type II); 3-hydroxyacyl-CoA dehydrogenase type-2 (Homo sapiens), Q99714; recombinant HADH2, NADH fluorescence, beta-hydroxybutyryl-CoA; Potency, µM (titrated, usually from 57.1 µM), usual class: inhibitors; 73,000 compounds, 3.4% hits; AID 886, 2007; note: nearly all actives have a fitted effect of over 60% in size
Target sequence (Q99714 whole entry, looked up, one chain of several): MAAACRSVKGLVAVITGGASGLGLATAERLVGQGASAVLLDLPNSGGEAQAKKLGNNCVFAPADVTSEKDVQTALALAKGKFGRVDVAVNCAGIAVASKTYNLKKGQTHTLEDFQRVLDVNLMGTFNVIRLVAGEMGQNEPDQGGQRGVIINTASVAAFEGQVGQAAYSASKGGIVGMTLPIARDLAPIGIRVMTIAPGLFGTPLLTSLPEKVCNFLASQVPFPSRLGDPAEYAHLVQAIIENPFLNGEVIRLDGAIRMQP
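His-tagged recombinant enzyme from E. coli, 20 nM, preincubated 15 min RT with compound; reaction started with 1 mM NAD+ and 90 uM beta-hydroxybutyryl-CoA in 100 mM Tris-HCl pH 9.0. NADH fluorescence (ex 360/em 450) read over 4 min; last-minus-first difference.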
AID923 – qHTS Assay for Allosteric/Competitive Inhibitors of Caspase-1: Spectroscopic Profiling in AFC Spectral Region; compound fluorescence, AFC spectral region (405/520 nm); Potency, µM (highest dose often 57.5 µM), usual class: activators; 75,000 compounds, 1.1% hits; AID 923, 2007
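Compound autofluorescence profiled at 405 nm ex/520 nm em during kinetic caspase 1 run (50 nM enzyme, 5 uM Ac-WEHD-AFC, HEPES pH 7.5, 10 mM DTT). Titration up to 57 uM; baseline from regression intercept, normalized to AFC standard curve.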
A350 fluor – qHTS Assay for Spectroscopic Profiling in A350 Spectral Region | Compound autofluorescence, 340/450 nm, Alexa 350 dye-equivalents; active compounds read high | max dye-equivalent concentration, M | 59,000 compounds, 11% hits | AID 590, 2007; in the data active = max dye-equivalent concentration above about 10 nM; inconclusive = mostly about 1.1 nM to 9.6 nM
HSD17B inhib – qHTS Assay for Inhibitors of HSD17B4, hydroxysteroid (17-beta) dehydrogenase 4; Potency, µM (doses to about 57.1 µM), usual class: inhibitors; 75,000 compounds, 7.6% hits; AID 893, 2007; 3-hydroxyacyl-CoA dehydrogenase type-2 (Homo sapiens), Q99714; recombinant HSD17B10, NADH fluorescence kinetic;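 note: the protocol describes HADH2 (HSD17B10) and not the HSD17B4 of the title; nearly all actives have a fitted effect of over 70% in size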
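Activity followed as NADH fluorescence increase (ex 360, em 450 nm) every 30 seconds for 4 min, using final 90 uM beta-hydroxybutyryl CoA and 1 mM NAD+. Recombinant His-tagged enzyme, 20 nM, pH 9.0 Tris buffer, 15 min compound preincubation.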
4MU fluor – qHTS Assay for Spectroscopic Profiling in 4-MU Spectral Region; compound autofluorescence, 340/450 nm, 4-MU equivalents; active compounds read high; max dye-equivalent concentration, M; 59,000 compounds, 11% hits; in the data active = max dye-equivalent concentration above about 10 nM; inconclusive = mostly about 1.1 nM to 9.6 nM
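Intrinsic fluorescence at 340/450 nm (ex/em) was read after 15 min at room temperature in pH 8.0, 100 mM Tris. Each compound concentration expressed as 4-MU-equivalent concentration from a six-point 4-MU standard series on each plate.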
Numbers stand for hits; [ ] = remark or other dose. Unless noted, calls come from the whole dose curve; as a rule, active = well fitted curve in the direction sought with a large enough effect; inconclusive = small, poorly fitted or top-dose-only effect, or another doubt; inactive = no such curve, though single readings can be large; an effect the other way counts as inactive or inconclusive.

COCCNC(=O)C(c1ccc(C)o1)N(C(=O)c1snc(C(N)=O)c1N)c1ccc(C)cc1 (configuration not stated) was read as HADH2 inhib inactive, AID923 inactive, A350 fluor 7.3e-08M, HSD17B inhib 32µM and 4MU fluor 8.6e-08M.
For CCCn1c(-c2ccc(F)cc2)nc2c(N3CCN(CCn4ccnc4)CC3)nc(C)nc21 the results were HADH2 inhib inactive, AID923 inactive and HSD17B inhib inconclusive.
`Cn1c(CCN2CCCCC2)nc2cc(NS(=O)(=O)c3ccc(Cl)cc3)ccc21` gave HADH2 inhib inactive, AID923 inactive, A350 fluor inactive, HSD17B inhib inactive and 4MU fluor inactive.
`Cc1ccc(C(C(=O)NCCc2ccccc2)N(C(=O)c2csnn2)C2CC2)o1` (configuration not stated) gave HADH2 inhib inactive, AID923 inactive, A350 fluor inconclusive, HSD17B inhib inactive and 4MU fluor inconclusive.
Cc1ccc(-c2nc3ccccc3c(=O)n2CCN2CCOCC2)cc1 was read as HADH2 inhib inactive, AID923 inactive, A350 fluor inconclusive, HSD17B inhib inactive and 4MU fluor inactive.
`O=S(=O)(Nc1ccc2c(c1)nc1n2CCN(Cc2ccccc2)C1)c1ccc(F)cc1` gave HADH2 inhib inactive, AID923 inactive, A350 fluor 1.2e-08M, HSD17B inhib inconclusive and 4MU fluor 1.2e-08M.
CCOC(=O)N1CCC(NC(=O)c2cc(C(=O)Nc3ccc(OC)c(OC)c3)ccc2CO)CC1 was read as HADH2 inhib inactive, AID923 inactive, A350 fluor 1.2e-08M, HSD17B inhib inactive and 4MU fluor 1.2e-08M.
For O=C(CCCOc1ccc(Cl)cc1Cl)NCCCO the results were HADH2 inhib inactive, AID923 inactive, A350 fluor 4.2e-08M, HSD17B inhib inactive and 4MU fluor 3.1e-08M.
For CCOC(=O)N1CCC(NC(=O)CSCc2nc(-c3ccc(OC)c(OC)c3)oc2C)CC1 the results were HADH2 inhib inactive, AID923 inactive, A350 fluor inactive, HSD17B inhib 32µM and 4MU fluor inactive.
Screening CCOC(=O)c1sc2nc(N3CCOCC3)c3c(c2c1N)CCC3 returned HADH2 inhib inconclusive, AID923 inactive, A350 fluor 7.5e-07M, HSD17B inhib 13µM and 4MU fluor 5.5e-07M.
`CCC(=O)N/C(N)=N/c1nc(C)c2cc(OC)ccc2n1` gave HADH2 inhib inactive, AID923 inactive and HSD17B inhib 20µM.
Screening CCOC(=O)CSCc1nc(-c2ccc(Cl)cc2)oc1C returned HADH2 inhib inactive, AID923 inactive and HSD17B inhib 32µM.
For N[C@@H](Cc1ccc(O)c(I)c1)C(=O)O the results were HADH2 inhib inactive, AID923 inactive, A350 fluor inactive, HSD17B inhib inactive and 4MU fluor inactive.
For Cc1nc(N2CCOCC2)c2nc(-c3ccccc3)n(CCCN3CCOCC3)c2n1 the results were HADH2 inhib inconclusive, AID923 inactive and HSD17B inhib 20µM.
Cc1ccc(-c2nc(CSCC(=O)N3CCCC3)c(C)o2)cc1 was read as HADH2 inhib inactive, AID923 inactive, A350 fluor inactive, HSD17B inhib inconclusive and 4MU fluor inactive.
Screening O=C(NCCNC[C@@H](O)COc1ccc(O)cc1)N1CCOCC1 returned HADH2 inhib inconclusive, AID923 inactive, A350 fluor inactive, HSD17B inhib inactive and 4MU fluor inactive.
Screening N=C1C(c2nc3ccccc3c(=O)[nH]2)=C(O)CN1CCc1ccccc1 returned HADH2 inhib inactive, AID923 inactive and HSD17B inhib 32µM.
For COCCNC(=O)C(c1ccc(C)o1)N(C(=O)c1snc(C(N)=O)c1N)c1cccc(C)c1 (configuration not stated) the results were HADH2 inhib inactive, AID923 inactive, A350 fluor 1.4e-07M, HSD17B inhib 32µM and 4MU fluor 1.7e-07M.
For CC1(C)Cc2c(c(N3CCOCC3)nc3sc(C#N)c(N)c23)CS1 the results were A350 fluor 2.1e-07M and 4MU fluor 1.6e-07M.
Screening N=C1C(c2nc3ccccc3c(=O)[nH]2)=C(O)CN1CCO returned HADH2 inhib inactive, AID923 inactive, A350 fluor inconclusive, HSD17B inhib 3.2µM and 4MU fluor inconclusive.
Screening CCCCc1ccc(CC(=O)O)cc1 returned HADH2 inhib inconclusive, AID923 inactive, A350 fluor inactive, HSD17B inhib inactive and 4MU fluor inactive.
`Cc1nc(N2CCOCC2)c2nc(-c3ccccc3)n(CC3CCN(C)CC3)c2n1` gave HADH2 inhib inconclusive, AID923 inactive and HSD17B inhib 25µM.
`O=C1/C(=N/n2cnnc2)c2ccccc2N1Cc1ccccc1` gave HADH2 inhib inconclusive, AID923 inactive, A350 fluor 7.5e-08M, HSD17B inhib 16µM and 4MU fluor 5.8e-08M.
`CCc1cc2c(NCCC(=O)O)nc(C)nc2s1` gave HADH2 inhib inactive, AID923 inactive, A350 fluor 2.4e-08M, HSD17B inhib inconclusive and 4MU fluor 2.5e-08M.
Cc1nc(N2CCOCC2)c2oc3ccccc3c2n1 was read as HADH2 inhib inactive, AID923 inactive, A350 fluor inconclusive, HSD17B inhib inactive and 4MU fluor inactive.
`CCC1=C2CC[C@H]3C(=O)N(C)C(=O)[C@H]3[C@H]2[C@@]2(C)C(=O)N(CC3CC3)C(=O)N2C1=O` gave AID923 inactive and HSD17B inhib inactive.
`Cc1cc(C(=O)CSc2nnc(-c3ccco3)o2)c(C)n1Cc1ccco1` gave HADH2 inhib inactive, AID923 inactive, A350 fluor inactive, HSD17B inhib 16µM and 4MU fluor inactive.
COC(=O)[C@@H](N)Cc1ccc(O)c(O)c1 was read as HADH2 inhib 0.063µM, AID923 inactive, A350 fluor inactive, HSD17B inhib inactive and 4MU fluor inactive.
COc1ccc2nc(C)c3cc(C)oc3c2c1 was read as HADH2 inhib inactive, AID923 inactive, A350 fluor inactive, HSD17B inhib inactive and 4MU fluor inactive.
For Cn1c(/C(C#N)=C(\O)c2ccc(S(=O)(=O)N3CCCCC3)cc2)nc2ccccc21 the results were HADH2 inhib inconclusive, AID923 inactive, A350 fluor 2e-07M, HSD17B inhib inactive and 4MU fluor 1.9e-07M.
`C[C@@](N)(Cc1ccc(O)c(O)c1)C(=O)O` gave HADH2 inhib 0.1µM, AID923 inactive, A350 fluor inconclusive, HSD17B inhib inconclusive and 4MU fluor inconclusive.
COc1ccc(S(=O)(=O)N2CCN(c3cc(-c4ccccc4)nc4ncnn34)CC2)cc1 was read as HADH2 inhib inconclusive, AID923 inactive, A350 fluor inconclusive, HSD17B inhib inactive and 4MU fluor inconclusive.
COc1ccc(C(O)c2nc3ccccc3n2C)cc1OC (configuration not stated) was read as HADH2 inhib inactive, AID923 inactive and HSD17B inhib inactive.
`Cc1cc(C(=O)CSc2nnc(-c3ccco3)o2)c(C)n1-c1ccc2c(c1)OCCO2` gave HADH2 inhib inactive, AID923 inactive, A350 fluor inactive, HSD17B inhib inactive and 4MU fluor inactive.
